Only some compounds are listed: those with a hit (about 17% of all), similar ones and a draw of the others.
TGFb inhibitor – TGF-b pathway inhibition. HepG2 CAGA-GFP TGF-b/SMAD3 reporter, GFP fluorescence, 18 h; TGF-beta stimulated, 500 pg/mL final. Potency, µM (doses to about 46.1 µM), without a hit: top-dose activity, negative = inhibition, usual class: inhibitors. actives 1.2% (n = 410,000); further: on the % scale 0 is the no-effect control and ±100 the full control effect; nearly all actives have a fitted effect of over 65% in size
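HEPG2 CAGA-GFP, 1000 cells/well; 2 h settle, 37 C; cpd via pin tool; TGF-b 500 pg/mL final; 18 h, 37 C; GFP imaging ex488/em500-530; %Activity normalised to -TGF-b and +DMSO controls; CRC fit, curve class.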
DT40 TDP1 no CPT – qHTS for Inhibitors of human tyrosyl-DNA phosphodiesterase 1 (TDP1): qHTS in cells in absence of CPT; DT40 Tdp1-/- hTDP1 cells, no CPT, ATP luminescence, 48 h; Potency, µM (series often up to 46.2 µM), without a hit: top-dose activity change, negative = growth inhibition, most hits filed as inhibitors; actives 15% (n = 420,000); further: on the % scale 0 is the no-effect control and ±100 the full control effect; nearly all actives have a fitted effect of over 55% in size
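Stably hTDP1-transfected Tdp1-null chicken DT40 cells were treated with library compounds minus camptothecin and grown for at least 48 hr at 37 °C, after which cellular ATP was quantified by luminescence.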
DT40 TDP1 CPT – DT40-hTDP1 cell growth loss with CPT; chicken DT40 Tdp1-/-;hTDP1 cells + 20 nM CPT, ATP luminescence, 48 h; Potency, µM (series often up to 46.2 µM), for the others: at the top dose activity change, negative = growth inhibition, most hits filed as inhibitors; actives 12% (n = 420,000); AID 686979; further: on the % scale 0 is the no-effect control and ±100 the full control effect; nearly all actives have a fitted effect of over 55% in size
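Cell growth measured by CellTiter-Glo luminescence after a minimum 48 h, 37 C compound exposure with 20 nM CPT in Tdp1-knockout DT40 cells stably expressing hTDP1, seeded 400/well; qHTS titration format.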
HT1080NT lethal – kills 2HG-producing HT-1080-NT fibrosarcoma cells. HT-1080-NT fibrosarcoma viability, CellTiter-Glo ATP luminescence, 48 h. Potency, µM (titrated, usually from 46.1 µM), for the others: top-dose activity, negative = less viability, hits mostly cytotoxic. actives 1.6% (n = 360,000);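 further: NT is the 2HG producing partner of a matched IDH1 knockdown line; 0% = DMSO-treated cells and -100% = media-only wells without cells; nearly all actives have a fitted effect of over 55% in size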
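HT-1080-NT; 750 cells/well; 5% FBS RPMI; 48 h compound, 37 degrees C; CellTiter-Glo luminescence; curve fitting and curve-class assignment.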
HT1080 IDH1KD tx – kills HT-1080 cells with IDH1 knockdown | actives 2% (n = 360,000) | Potency, µM (titrated, usually from 46.1 µM), without a hit: at the top dose activity, negative = toxicity, actives largely listed as cytotoxic | HT-1080 IDH1 knockdown viability, ATP luminescence, 48 h;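 further: 0% = DMSO wells and -100% = cell-free medium wells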
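Assay cells: HT-1080 with IDH1 knockdown, 750 per well, RPMI/5% FBS. Exposure: 48 h at 37 °C following 2 h pre-incubation. Read: CellTiter-Glo luminescence; fitted concentration-response, curve class assigned.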
HepG2 tox – counter-screen for TGF-b inhibitors: cytotoxicity in HepG2 cells; HepG2 CAGA-GFP viability, ATP luminescence, 18 h; Potency, µM (top dose mostly 46.1 µM), without a hit: at the highest dose activity change, negative = cytotoxicity, usual class: cytotoxic; actives 0.76% (n = 410,000); AID 588856
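HepG2 CAGA-GFP cells (1000/well, DMEM with 1% FBS) received compound, then TGF-beta at 500 pg/mL final, and were incubated 18 hours at 37 degrees C. Viability was read by CellTiter-Glo luminescence. Media-only wells were set as complete cell-killing and DMSO as no toxicity.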
The depositor's hits bear a star; ? = inconclusive; nt = not tested or not shown; [ ] = dose if it differs, or a comment. The call rests on the fitted dose curve; in most records, active means well fitted curve in the direction sought with a large enough effect; inconclusive means small, poorly fitted or top-dose-only effect, or another doubt; inactive means no such curve, though single readings can be large; an effect the other way counts as inactive or inconclusive. Potency means the concentration at half of the fitted maximal effect.

SMILES	TGFb inhibitor	DT40 TDP1 no CPT	DT40 TDP1 CPT	HT1080NT lethal	HT1080 IDH1KD tx	HepG2 tox
CCC1CN(S(=O)(=O)c2cc(-c3cc(C)no3)ccc2OC)c2cc(C)ccc2O1 (stereo not drawn)	-8%	23µM*	18µM*	-11%	-13%	3%
Cc1ccc(NC(=O)C2(C)CCN2Cc2ccccc2OC(F)F)cc1 (stereo not drawn)	-13%	?	?	?	?	-23%
O=C(c1ccc(CS(=O)Cc2ccccc2Cl)o1)N1CCN(c2cccc(Cl)c2)CC1 (stereo not drawn)	?	?	?	-37%	-26%	-30%
Cc1nn(C)c(C)c1CN(C)S(=O)(=O)c1ccc2ccccc2c1	-23%	1.3µM*	2.2µM*	-13%	2µM*	-39%
CC12CCC(=O)C=C1CCC1C3CC(O)C(O)(C(=O)CO)C3(C)CC(O)C12F (stereo not drawn)	34%	4%	5%	?	?	5%
O=C(CCCCCn1c(=O)c2sccc2n(CC(=O)Nc2cccc(Cl)c2)c1=O)NCc1ccc2c(c1)OCO2	?	15µM*	?	nt	nt	-23%
COc1ccc(-c2c(C)nn3c(N4CCN(c5ccccc5F)CC4)cc(C)nc23)cc1OC	22%	nt	nt	nt	nt	-12%
CCc1ccc(S(=O)(=O)c2nnn3c2nc(Nc2cccc(C)c2C)c2sccc23)cc1	43%	21µM*	23µM*	nt	nt	0%
CC(C)c1nn2c(=O)cc(COC(=O)c3ccccc3NC(=O)C3CCCCC3)nc2s1	3%	?	?	nt	nt	10%
COc1ccccc1NC(=O)CCC(=O)OCc1ccc(Cl)cc1	-14%	13%	-13%	-2%	7%	-10%
CCc1nn(CC(=O)N2CCC(C)CC2)c(=O)c2cc3occc3n12	-31%	-13%	-14%	nt	nt	8%
CS(=O)(=O)N1CCC(C(=O)Nc2cccc(Cl)c2Cl)CC1	0%	-13%	-1%	4%	9%	-6%
C/C(=N/NS(=O)(=O)c1ccc(Br)cc1)c1ccc(C)o1	-3%	-26%	-11%	8%	21%	9%
O=C(CSCc1cc(=O)c2ccccc2[nH]1)Nc1cccc(C(F)(F)F)c1	-14%	?	-25%	nt	nt	-22%
Cc1ccc(S(=O)(=O)Nc2ccccc2/C=N/c2nc3ccccc3n2C(C)C)cc1	?	21µM*	18µM*	18µM*	15µM*	-29%
O=C(C[n+]1ccccc1)N/N=C/c1ccc(F)cc1	11%	-17%	-1%	14%	3%	6%
Cc1ccc(S(=O)(=O)NCCc2nnc3ccc(SCc4ccccc4C)nn23)cc1	18%	16µM*	16µM*	nt	nt	-4%
NC(=O)c1nsc(C(=O)N(c2ccc3c(c2)OCCO3)C(C(=O)NCC2CCCO2)c2ccc(F)cc2)c1N (stereo not drawn)	2%	18µM*	15µM*	0%	3%	-16%
CC(OC(=O)c1ccccc1NCCO)C(=O)NC1CCCCC1C (stereo not drawn)	?	-24%	-20%	2%	1%	-15%
O=C(CCCc1nc(-c2ccc(Cl)cc2)no1)N1CCOCC1	-25%	16µM*	23µM*	-19%	-23%	-20%
O=C(CSCc1cc(=O)n2nc(C3CC3)sc2n1)Nc1ccc(F)cc1	10%	10%	-8%	8%	16%	1%
COC(=O)C1=C(C(=O)OC)[C@@H]2N(Cc3ccccc3)c3ccccc3[C@@]23C[C@@H](C(=O)OC)N(C(=O)NC(C)(C)C)C3=N1	?	-19%	?	8%	10%	14%
Cn1cc(/C=N/NC(N)=S)c2ccccc21	?	3.3µM*	13µM*	0%	19%	-18%
CCCCC1(Cc2cccc([N+](=O)[O-])c2)C(=O)N(c2ccccc2)N(c2ccccc2)C1=O	-17%	?	?	-5%	?	6%
O=C(CCNS(=O)(=O)c1ccc2c(c1)CCN2C(=O)C1CC1)N1CCN(c2ccccc2F)CC1	-1%	12µM*	13µM*	nt	nt	-12%
SMILES	TGFb inhibitor	DT40 TDP1 no CPT	DT40 TDP1 CPT	HT1080NT lethal	HT1080 IDH1KD tx	HepG2 tox
Cc1cc(C(F)F)n2ncc(C(=O)NCc3ccccc3F)c2n1	11%	?	-12%	14%	6%	7%
COc1ccc(/C(O)=C2/C(=O)C(=O)N(c3ccccn3)C2c2ccc(F)cc2)cc1 (stereo not drawn)	-2%	22%	-20%	8%	11%	-4%
COc1ccc(NC(=O)Nc2nc(C(N)C3CCCCC3)cs2)cc1 (stereo not drawn)	?	?	?	?	?	-88%
Cc1ccccc1CSc1ncnc2ccccc12	-13%	?	-2%	-21%	-20%	8%
Cc1cc(C)n2nc(SCC(=O)NC3CCCCC3)nc2n1	-4%	-11%	6%	8%	8%	6%
O=C(Nc1ccc2c(c1)CCCN2C(=O)c1cccs1)c1ccccc1C(F)(F)F	0%	23µM*	?	nt	nt	-24%
O=C1c2ccccc2C(=O)N1CSc1nnc2c3ccccc3n(CCc3ccccc3)c2n1	10%	21µM*	?	23%	22%	0%
COc1ccc(C(NC(C)=O)c2cc(Cl)c3cccnc3c2O)cc1OC (stereo not drawn)	?	4.6µM*	7.3µM*	-15%	-22%	-38%
COc1ccc(C(CNc2ccc(S(C)(=O)=O)cc2[N+](=O)[O-])N(C)C)cc1OC (stereo not drawn)	17%	?	-3%	-9%	-12%	6%
CS(=O)(=O)c1ccc2sc(NC(=O)c3cc4ccccc4o3)nc2c1	-17%	23µM*	?	-2%	-11%	-10%
CC(=O)n1c(Cl)c(NC(=O)CCl)c2ccccc21	?	12µM*	10µM*	5.6µM*	7.1µM*	-45%
Cc1c(N)cc[n+](CC(=O)c2ccccc2)c1C	0%	21µM*	21µM*	-9%	?	-68%
CCOCCn1c(CN2CCN(C)CC2)nc2c1c(=O)n(C)c(=O)n2C	-2%	2%	-6%	-2%	-1%	-4%
Cc1cc(OCC(=O)N2CCc3ccccc3C2)c(C)cc1Br	?	16µM*	?	-27%	-17%	-34%
Cc1ccc(S(=O)(=O)N2CCCN(Cc3nc4ccccc4c(=O)[nH]3)CC2)cc1	8%	?	?	-4%	-6%	-13%
Cc1cc(C)nc(SCc2c(F)cccc2Cl)n1	2%	-10%	1%	0%	-1%	-19%
COc1ccc([C@H]2N[C@]3(CCCN(Cc4ccc(C(F)(F)F)cc4)C3=O)[C@H]3C(=O)N(Cc4ccccc4)C(=O)[C@@H]23)cc1	-18%	18µM*	?	-27%	?	-27%
